Experimental findings from PubChem BioAssay (NCATS) are described below.

Structures are written as SMILES. “And” between values parts separate entries of the source, which are not always exact repeats. Equal values may be shown once. Records with an inconclusive call do not appear. A call without a number means that no potency is given here. The source made the active and inactive calls. Calls come from the whole dose curve; as a rule, active = well fitted inhibition curve with a large enough effect; inconclusive = small, poorly fitted or top-dose-only effect; inactive = flat fitted curve, though single readings scatter.
Potency is the fitted concentration of half-maximal effect.

This assay concerns Zika virus NS2B-NS3 protease. The assay is described as follows: Primary screen GU AMC qHTS for Zika virus inhibitors (AID 1347154). Note: nearly all actives have a fitted effect of over 70% in size. The note with it: Zika NS2B-NS3 unlinked protease, AMC fluorogenic substrate; series mostly up to 54.1 µM; activity change, negative = inhibition: at the top concentration. The method in brief:
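Unlinked Zika NS2B hydrophilic domain–NS3 protease complex at 25 nM in 10 mM Tris-HCl pH 8.0, 0.01% Tween 20, with an AMC peptide substrate. Fluorescence change (340/450 nm) over 15 min at room temperature, normalized to controls, fitted to 4-parameter Hill.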
A general note: qHTS replaces the single test concentration by a dilution series.
With `CCCCCCNC(=O)n1cc(F)c(=O)[nH]c1=O`, the Potency result is “inactive”. On the same count and under the same terms, to `Cc1ncc([N+](=O)[O-])n1CCO` belongs “inactive”; to `CCC(C)(C)c1ccc(CC(C)CN2C[C@@H](C)O[C@@H](C)C2)cc1` (some centres not stated), “inactive”.

`CN(C)CCc1c[nH]c2ccc(CS(=O)(=O)N3CCCC3)cc12`: the Potency result was “inactive”. For the molecule `CN1CCN(c2c(F)cc3c(=O)c(C(=O)O)cn4c3c2OCN4C)CC1`, the Potency result is “inactive”. Same read-out and setting: the result for `NC(N)=NC(N)=NCCc1ccccc1` reads “inactive”; that for `COc1ncnc(NS(=O)(=O)c2ccc(N)cc2)c1OC`, “inactive”.

Turning to `CCCN[C@H]1CCc2nc(N)sc2C1`, the Potency entry is “inactive”. For the molecule `Nc1ccc(S(=O)(=O)Nc2ccccn2)cc1`, the Potency result was “inactive”. On the same count and under the same terms, to `C[C@]12C=CC(=O)C=C1CC[C@@H]1[C@@H]2C(=O)C[C@@]2(C)[C@H]1CC[C@]2(O)C(=O)CO` belongs “inactive”; to `CN1CCN(c2c(F)cc3c(=O)c(C(=O)O)cn(CCF)c3c2F)CC1`, “inactive”; to `CC(=O)CC(c1ccccc1)c1c(O)c2ccccc2oc1=O` (configuration not stated), “inactive”. `COc1cc(NS(=O)(=O)c2ccc(N)cc2)nc(OC)n1`: the Potency entry was “inactive”.

In the case of `CC(=O)[C@H]1CC[C@H]2[C@@H]3CC=C4C[C@@H](O)CC[C@]4(C)[C@H]3CC[C@]12C`, the Potency result was “inactive”. Still for that read-out and setting: to `C[C@@H]1CN(c2c(F)c(N)c3c(=O)c(C(=O)O)cn(C4CC4)c3c2F)C[C@H](C)N1` belongs “inactive”; to `O[C@@H](CNC[C@H](O)[C@H]1CCc2cc(F)ccc2O1)[C@@H]1CCc2cc(F)ccc2O1`, “inactive”; to `CCn1cc(C(=O)O)c(=O)c2cc(F)c(N3CCNCC3)nc21`, “inactive”. The same measure, in the same setting: the result for `CCOCC(O)COc1ccc(NC(=O)CC[S+](C)C)cc1` (configuration not stated) reads “inactive”; that for `O=c1oc2c(O)c(O)cc3c(=O)oc4c(O)c(O)cc1c4c23`, 496 nM (active) and 1.92 µM (active).

Turning to `O=c1cc(O)c(Cl)c[nH]1`, the Potency result was “inactive”.

For the molecule `C1CCC(C(CC2CCCCN2)C2CCCCC2)CC1` (configuration not stated), the Potency result was “inactive”. Still for that read-out and setting: the result for `COc1cnc(NS(=O)(=O)c2ccc(N)cc2)nc1` reads “inactive”; that for `NC(=O)N1c2ccccc2CC(=O)c2ccccc21`, “inactive”; that for `Clc1ccccc1CN1CCc2sccc2C1`, “inactive”. In the case of `CN(CCOc1ccc(CC2SC(=O)NC2=O)cc1)c1ccccn1` (configuration not stated), the “activity change, negative = inhibition” value is -11.5% (inactive). With `Cc1noc(NS(=O)(=O)c2ccc(N)cc2)c1C`, the Potency entry was “inactive”. On to `COc1ccc2c(c1)c(CC(=O)OCC(=O)O)c(C)n2C(=O)c1ccc(Cl)cc1`, for which the Potency result was “inactive”. Still for that read-out and setting: to `COc1ccccc1OCC(O)COC(N)=O` (configuration not stated) belongs “inactive”; to `O=C(O)c1cc(=O)[nH]c(=O)[nH]1`, “inactive”. On the same count and under the same terms, the result for `COc1ccc2cc3[n+](cc2c1OC)CCc1cc2c(cc1-3)OCO2` reads “inactive”. Turning to `NNC(=O)c1ccncc1`, the Potency result is “inactive”. Consider `CC(C)(C)NC(=O)[C@H]1CC[C@H]2[C@@H]3CC[C@H]4NC(=O)C=C[C@]4(C)[C@H]3CC[C@]12C`, for which the “activity change, negative = inhibition” value was 6.94% (inactive).

With `Cc1nnc(NS(=O)(=O)c2ccc(N)cc2)s1`, the Potency result is “inactive”. Still for that read-out and setting: the result for `CCc1cc(C(N)=S)ccn1` reads “inactive”; that for `CC(C)C1CCC(C(=O)N[C@H](Cc2ccccc2)C(=O)O)CC1` (some centres not stated), “inactive”.

In the case of `Cn1c(=O)c2c(ncn2CC(O)CO)n(C)c1=O` (configuration not stated), the Potency result is “inactive”. The same measure, in the same setting: the result for `CCOC(=O)[C@H](CCc1ccccc1)N[C@H]1CCc2ccccc2N(CC(=O)O)C1=O` reads “inactive”.
